The text below walks through data of PubChem BioAssay.

Values joined by “and” are separate entries in the source; they are usually repeats but may differ in a detail not shown here. Equal values may be shown once. Active and inactive are the calls of the source.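 Rule for the calls, unless noted: active = thallium flux through the channel raised or lowered by more than 3 SD from vehicle-only wells, actives on both sides; inactive = the rest.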

Assay [1] is described as follows: P. berghei load reduction in hepatocytes – cell-based, HepG2, luciferase luminescence, HepG2 viability, primary screen (AID 624349; in the data active = parasite load remaining mostly below about 12%, no sharp cut-off; inactive = mostly above about 10%;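 note: 100% = mean of DMSO negative control wells on the same plate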). Conditions: P. berghei liver stage in HepG2, luciferase luminescence, concentration not given here; parasite load remaining: stronger effect = lower value; viability: measured here: HepG2 viability without parasites.
The nature of assay [2]: signal quenchers or enhancers, Cy5 substrate/SSB – biochemical, NIH Clinical Collection, E. coli SSB, artefact control for HCV NS3 helicase inhibitor project (AID 743268; call rule not given here). As to conditions: Cy5-oligo bound E. coli SSB, fluorescence interference.
Assay [3] concerns Hepatitis C virus NS3 helicase. Put plainly: blockers of NS3h binding to DNA – biochemical, fluorescence polarization, NIH Clinical Collection, primary screen (AID 743270; call rule not given here). As to conditions: NS3 helicase binding to Cy5-dT15 DNA, stronger effect = higher value, concentration not given here. Background: Polarisation of emitted light reports the rotation of a fluorescent probe.
The target in assay [4] is Single-stranded DNA-binding protein (Escherichia coli (strain K12)) (UniProt P0AGE0). Put plainly: SSB-ssDNA binding inhibitors – biochemical, fluorescence polarization, NIH Clinical Collection, counter-screen for HCV NS3 helicase inhibitor project (AID 743271; in the data active = inhibition above about 28%). Conditions: E. coli SSB-DNA binding, stronger effect = higher value, concentration not given here.
A short description of assay [5]: compounds distorting NS3 helicase fluorescence signal – biochemical, NIH Clinical Collection, artefact control for HCV NS3 helicase inhibitor project (AID 743272; call rule not given here;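 note: HCV NS3 helicase with a Cy5 labelled single stranded DNA probe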). Conditions: fluorescence interference counterscreen, HCV NS3 helicase assay; stronger effect = lower value. In general terms: The purpose of a counterscreen is to sort out artefacts and off-target activity.
The target in assay [6] is 6-phosphogluconate dehydrogenase, decarboxylating (Homo sapiens) (UniProt P52209). Put plainly: inhibition of human phosphogluconate dehydrogenase – biochemical, recombinant enzyme, NADPH absorbance, primary screen (AID 1159550;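 active = at least 20% inhibition of 6-phosphogluconate dehydrogenase activity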). Conditions: recombinant 6PGD, NADPH absorbance 341 nm; at 10 µM; stronger effect = higher value.
Sequence of 6-phosphogluconate dehydrogenase, decarboxylating (Homo sapiens) (P52209 whole entry, looked up): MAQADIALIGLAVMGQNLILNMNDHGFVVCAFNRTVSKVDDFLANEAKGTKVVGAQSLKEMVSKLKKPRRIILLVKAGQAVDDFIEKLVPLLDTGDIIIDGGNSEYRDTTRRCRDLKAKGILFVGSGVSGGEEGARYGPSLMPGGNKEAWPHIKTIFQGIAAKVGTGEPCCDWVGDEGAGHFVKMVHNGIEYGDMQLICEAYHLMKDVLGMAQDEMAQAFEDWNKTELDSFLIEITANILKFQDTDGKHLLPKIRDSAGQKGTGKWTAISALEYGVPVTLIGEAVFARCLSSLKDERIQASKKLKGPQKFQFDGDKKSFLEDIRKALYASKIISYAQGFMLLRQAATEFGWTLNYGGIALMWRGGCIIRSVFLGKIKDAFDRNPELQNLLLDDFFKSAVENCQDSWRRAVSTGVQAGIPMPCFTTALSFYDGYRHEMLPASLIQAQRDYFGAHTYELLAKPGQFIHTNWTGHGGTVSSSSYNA
The nature of assay [7]: modulation of C. elegans fzo-1 (AID 1259413; call rule not given here;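 note: fzo-1 mutant C. elegans worms in liquid wells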). As to conditions: C. elegans fzo-1 modulator screen, mean read-out; stronger effect = higher value.
Assay [8] can be described thus: viability loss with induced miR-34 in A549 – imaging, A549 dox-inducible miR-34, nuclei and caspase counts, primary screen (AID 1347080;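 active = compounds whose cell count with miR-34 switched on is under 0.7 times the count with it off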). As to conditions: A549 miR-34 inducible, Hoechst nuclei count, 48 h.
Assay [9] can be described thus: MELAS cybrid and Rieske KO viability enhancers – cell-based, MELAS cybrids, Rieske KO mouse fibroblasts, CellTiter-Glo, primary screen (AID 1508586;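 active = mean z-score across replicates of 1.96 or higher in either the MELAS or the Rieske mutant cell line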;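 note: z relative to plate mean and SD of compound and empty wells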). Conditions: low glucose. In general terms: ATP-based viability assays read luminescence as a measure of living cells.
For assay [10], the target named is NAD(+) hydrolase SARM1 (Homo sapiens) (UniProt Q6SZW1). Put plainly: blocking NAD cleavage by SARM1 SAM-TIR – cell lysate, NAD-Glo luminescence (AID 1508614;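 active = compound whose remaining NAD level is above about 45 nM, limit read from the data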;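 note: higher remaining NAD means stronger inhibition of SARM1 NADase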). As to conditions: SAM-TIR HEK293T lysate NADase, at 1 µM, stronger effect = higher value.
Sequence of NAD(+) hydrolase SARM1 (Homo sapiens) (Q6SZW1 whole entry, looked up, the tested form may be a part): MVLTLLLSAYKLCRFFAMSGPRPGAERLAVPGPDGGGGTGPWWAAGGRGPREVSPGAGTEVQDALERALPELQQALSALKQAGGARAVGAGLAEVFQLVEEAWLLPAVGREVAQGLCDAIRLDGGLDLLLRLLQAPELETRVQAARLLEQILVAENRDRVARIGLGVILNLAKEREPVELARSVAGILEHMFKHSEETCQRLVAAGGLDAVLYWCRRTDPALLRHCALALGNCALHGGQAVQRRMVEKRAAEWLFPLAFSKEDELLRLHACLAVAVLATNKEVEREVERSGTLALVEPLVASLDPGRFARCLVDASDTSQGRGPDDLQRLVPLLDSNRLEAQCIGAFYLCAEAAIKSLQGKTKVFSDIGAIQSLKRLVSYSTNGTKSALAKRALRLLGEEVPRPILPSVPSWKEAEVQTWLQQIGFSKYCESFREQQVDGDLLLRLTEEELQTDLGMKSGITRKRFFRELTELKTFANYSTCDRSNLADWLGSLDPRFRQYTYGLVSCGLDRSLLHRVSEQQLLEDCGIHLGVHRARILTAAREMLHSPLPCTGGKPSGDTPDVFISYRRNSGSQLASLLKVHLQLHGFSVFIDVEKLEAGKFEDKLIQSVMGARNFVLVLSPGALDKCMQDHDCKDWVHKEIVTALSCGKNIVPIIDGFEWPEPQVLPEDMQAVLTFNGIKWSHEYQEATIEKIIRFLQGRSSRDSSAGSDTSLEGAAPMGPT
Assay [11] addresses Mitogen-activated protein kinase 7 (Homo sapiens) (UniProt Q13164). Put plainly: Gal4-ERK5 driven luciferase induction – cell-based, HTS, primary screen (AID 1508626;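 active = luciferase signal above three times the same-plate solvent-only control wells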;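 note: luciferase driven by Gal4-ERK5 fusion binding five Gal4 sites before minimal TATA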). As to conditions: HeLa Gal4-ERK5 transactivation, 18 h, at 5 µM, stronger effect = higher value.
Assay [12] in a line: galactose survival enhancers in mitochondrial complex I cybrids – cell-based, galactose medium, ATP luminescence, primary screen (AID 1645843;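 active = z-score of at least 1.8 in each of two replicates, scored against plate mean and spread of sample wells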;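 note: positive z means more ATP and so rescue of galactose-driven cybrid death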). As to conditions: complex I mutant cybrid cells, 72 h, stronger effect = higher value.
Assay [13] concerns F380Y. Kind of assay: BK channel mutant inhibitors and activators – cell-based, U2OS BacMam, thallium flux, beta subunits, selectivity assay, profiling panel (AID 1259406).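 Note: initial slope of Thallos dye fluorescence rise after thallium is added; log ratio against the mean of 0.3% DMSO vehicle wells on the same plate.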 As to conditions: U2OS BacMam BK variants, at 30 µM.
Assay [14] deals with F380Y/beta2Delta. The assay is described as above. Conditions: U2OS BacMam BK variants, at 30 µM.
The target of assay [15] is Calcium-activated potassium channel subunit alpha-1 (Homo sapiens) + Leucine-rich repeat-containing protein 26 (Homo sapiens) (UniProt Q12791+Q2I0M4). The assay is described as above. As to conditions: U2OS BacMam BK variants, F380Y/Slo1WT/gamma1, at 30 µM.
Sequence of Calcium-activated potassium channel subunit alpha-1 (Homo sapiens) + Leucine-rich repeat-containing protein 26 (Homo sapiens) (Q2I0M4 whole entry, looked up, one chain of several): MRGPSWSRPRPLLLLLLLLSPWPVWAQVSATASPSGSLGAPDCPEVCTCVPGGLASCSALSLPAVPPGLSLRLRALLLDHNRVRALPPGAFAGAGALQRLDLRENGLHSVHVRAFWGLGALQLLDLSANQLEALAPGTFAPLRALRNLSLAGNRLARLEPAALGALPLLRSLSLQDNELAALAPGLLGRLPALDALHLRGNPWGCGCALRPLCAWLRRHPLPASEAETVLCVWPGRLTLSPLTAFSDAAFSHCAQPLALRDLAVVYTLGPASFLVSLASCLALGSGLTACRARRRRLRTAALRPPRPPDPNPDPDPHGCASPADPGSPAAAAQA
The subject of assay [16] is R275C. The description is as above. Conditions: U2OS BacMam BK variants, at 30 µM.
The test system of assay [17] is R275C/beta1. The assay is described as above. Conditions: U2OS BacMam BK variants, at 30 µM.
Assay [18] deals with R275C/beta2Delta. The assay is described as above. As to conditions: U2OS BacMam BK variants, at 30 µM.
Assay [19] is described as follows: EMT-state selective cytotoxicity in co-culture – imaging, PC-3E GFP, TEM4-18 mCherry, primary screen (AID 1345086;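 active = compounds killing one labelled cell type while sparing the other, by normalised counts and ratio limits, not self-fluorescent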;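 note: cells exposed to compound for 72 h before imaging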;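 for red/green cell ratio (normalised): normalised mesenchymal count divided by normalised epithelial count so high means epithelial killing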). As to conditions: PC-3E GFP / TEM4-18 mCherry co-culture, imaging cell counts, at 1 µM.
Where [20] appears, read: stronger effect = lower value, cell number ratio, induced over uninduced.
[21] abbreviates: measured here: relative caspase fold change +Dox/-Dox.
Where [22] appears, read: measured here: total cells with miR-34 induction, stronger effect = lower value.
Setting [23] is: measured here: total cells without miR-34 induction.
Setting [24] is: MELAS cybrid survival, CellTiter-Glo 48 h, stronger effect = higher value.
Setting [25] is: Rieske KO mouse fibroblast survival, CellTiter-Glo 72 h.

What is called viability is the share of living cells, or the viability signal relative to a control. One may read the inhibition as the drop in the measured response relative to a control, in per cent.

Sequence of Mitogen-activated protein kinase 7 (Homo sapiens) (Q13164 whole entry, looked up, the tested form may be a part): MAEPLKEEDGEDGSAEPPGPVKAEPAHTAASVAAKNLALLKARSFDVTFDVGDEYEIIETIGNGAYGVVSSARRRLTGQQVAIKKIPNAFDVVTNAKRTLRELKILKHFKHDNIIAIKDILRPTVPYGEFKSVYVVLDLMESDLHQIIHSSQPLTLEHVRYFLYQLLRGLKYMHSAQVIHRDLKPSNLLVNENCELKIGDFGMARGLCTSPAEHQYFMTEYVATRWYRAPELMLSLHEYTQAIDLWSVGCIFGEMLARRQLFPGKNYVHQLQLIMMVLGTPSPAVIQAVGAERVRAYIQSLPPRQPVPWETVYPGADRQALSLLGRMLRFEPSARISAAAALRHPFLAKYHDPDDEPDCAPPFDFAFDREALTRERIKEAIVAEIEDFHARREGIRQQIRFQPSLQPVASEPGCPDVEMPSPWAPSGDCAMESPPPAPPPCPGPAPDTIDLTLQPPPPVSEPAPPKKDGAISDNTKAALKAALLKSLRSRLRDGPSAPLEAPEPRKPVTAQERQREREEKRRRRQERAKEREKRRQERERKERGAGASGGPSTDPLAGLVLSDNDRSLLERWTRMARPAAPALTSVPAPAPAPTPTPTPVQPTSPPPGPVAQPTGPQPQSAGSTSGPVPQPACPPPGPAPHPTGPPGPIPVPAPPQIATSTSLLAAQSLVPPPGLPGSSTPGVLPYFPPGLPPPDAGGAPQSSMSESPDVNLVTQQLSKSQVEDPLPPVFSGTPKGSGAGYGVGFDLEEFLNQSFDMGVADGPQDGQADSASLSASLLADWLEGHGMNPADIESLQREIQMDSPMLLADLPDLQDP

For `Nc1ccn([C@@H]2O[C@H](CO)[C@@H](O)C2O)c(=O)n1` (some centres undefined), the parasite load remaining in [1] was 112% (inactive) and 32.3% (inactive). Moreover, the viability in assay [1] was 77.2% and 77%. For the same molecule, the fluorescence ratio in assay [2] was 1 (inactive); in assay [5], 0.87 (inactive). Further, the inhibition in [3] is -5.15% (inactive); in assay [4] it was -0.87% (inactive); in assay [6], -3.33% (inactive). Also, the mean signal in assay [7] was 259 (inactive). In addition, the fold change is 1.11 (inactive) in assay [8] (setting [20]) and 1.22 in assay [8] (setting [21]). The cell count in assay [8] (setting [22]) was determined as 3020; in assay [8] (setting [23]), 2720. Further, the z-score in assay [9] (setting [24]) was 0.809 and -1.64 (inactive); in assay [9] (setting [25]), 2.19 and 0.364; in assay [12] it was -1.98 (inactive). Besides, the remaining NAD in assay [10] is 10 nM (inactive). Besides, the luciferase signal in assay [11] is 88 AU (inactive). Further, the log fold change Tl+ flux is -0.0332 (inactive) in assay [13]; 0.0269 (inactive) in assay [14]; 0.0371 (inactive) in assay [15]; 0.00256 (inactive) in [16]; -0.0266 (inactive) in [17]; -0.0193 (inactive) in assay [18].
On to `COc1ccc2c3c1O[C@H]1C[C@@H](O)C=C[C@@]31CCN(C)C2`, for which the fluorescence ratio in [2] was 1.03 (inactive); in assay [5] it was 1 (inactive). Further, the inhibition in [3] is -2.77% (inactive); in [4], -3.95% (inactive); in assay [6] it was 6.78% (inactive). Also, in assay [7], the mean signal was 226 (inactive). For the same molecule, the red/green cell ratio (normalised) in assay [19] (actives lie on both sides, counts scaled to control wells, 1 = unselective) is 1.15 (inactive). In addition, the normalised cell number in assay [19] (measured here: epithelial PC-3E GFP cell survival) turned out to be 1; in [19] (measured here: mesenchymal TEM4-18 mCherry cell survival), 1.15. Besides, the z-score in assay [9] (setting [24]) is 0.162 (inactive) and -0.253 (inactive); in [9] (setting [25]) it was 0.459 and -0.846; in [12] it was 0.28 (inactive) and 0.575 (inactive). Also, the remaining NAD in assay [10] is 10 nM (inactive). Also, the luciferase signal in [11] is 64 AU (inactive). For the same molecule, the log fold change Tl+ flux in [13] is 0.0204 (inactive); in assay [14], 0.0272 (inactive); in [15], -0.0208 (inactive); in assay [16], 0.0192 (inactive); in assay [17], -0.00593 (inactive); in assay [18], 0.0478 (inactive).
Consider `CCCCC(=O)O[C@H]1CC[C@H]2[C@@H]3CCc4cc(O)ccc4[C@H]3CC[C@]12C`, for which the parasite load remaining in [1] is 36.5% (inactive). The molecule also registered a viability in assay [1] of 98.1%. Besides, the fluorescence ratio in [2] is 1.02 (inactive); in [5], 0.91 (inactive). Also, the inhibition in assay [3] was 3.18% (inactive); in assay [4] it was 4.1% (inactive); in [6], 6.29% (inactive). Moreover, the fold change in [8] (setting [20]) was 1 (inactive); in [8] (setting [21]) it was 2.83. In addition, the cell count in [8] (setting [22]) was found to be 6120; in assay [8] (setting [23]), 6090. For the same molecule, the values for the z-score in assay [9] (setting [24]), in assay [9] (setting [25]) and in assay [12] were -1.02 (inactive), -0.171 and -1.51 (inactive), respectively. For the same molecule, in assay [10], the remaining NAD is 10 nM (inactive). For the same molecule, the luciferase signal in [11] was 84 AU (inactive). Also, the log fold change Tl+ flux is 0.0324 (inactive) in assay [13]; 0.0462 (inactive) in assay [14]; 0.00253 (inactive) in assay [15]; 0.0329 (inactive) in [16]; 0.0221 (inactive) in assay [17]; -0.00327 (inactive) in [18].
For `CN1CCN(CC/C=C2/c3ccccc3Sc3ccc(S(=O)(=O)N(C)C)cc32)CC1`, in [6], the inhibition is 2.11% (inactive). Besides, the mean signal in [7] is 215 (inactive). Moreover, in [10], the remaining NAD was 10 nM (inactive). In addition, the luciferase signal in assay [11] is 108 AU (inactive).
